Only some compounds are listed: those with a hit (about 0.41% of all), similar ones and a draw of the others.
GLA inh pH 4.5: qHTS Assay for Inhibitors of Human alpha-Galactosidase at pH 4.5; Alpha-galactosidase A (Homo sapiens), P06280; purified enzyme, 4-MU-alpha-Gal fluorescence, pH 4.5; activity change, negative = inhibition, % at 105 µM; 230,000 tested, under 10 active
Target sequence (P06280 whole entry, looked up): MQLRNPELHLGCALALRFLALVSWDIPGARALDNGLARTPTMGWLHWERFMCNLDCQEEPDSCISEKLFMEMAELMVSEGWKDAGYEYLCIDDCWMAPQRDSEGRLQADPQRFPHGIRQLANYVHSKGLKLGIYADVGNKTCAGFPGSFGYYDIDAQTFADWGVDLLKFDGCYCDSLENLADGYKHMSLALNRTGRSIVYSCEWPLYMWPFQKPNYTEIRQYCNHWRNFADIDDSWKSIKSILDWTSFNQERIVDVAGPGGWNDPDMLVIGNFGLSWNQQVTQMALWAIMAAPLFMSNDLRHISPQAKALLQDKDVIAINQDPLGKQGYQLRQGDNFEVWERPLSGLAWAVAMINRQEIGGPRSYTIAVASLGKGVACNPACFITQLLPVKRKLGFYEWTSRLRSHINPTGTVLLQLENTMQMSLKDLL
GAA glycogen: qHTS Assay for Inhibitors and Activators of Human alpha-Glucosidase Cleavage of Glycogen | Lysosomal alpha-glucosidase (Homo sapiens), P10253 | recombinant GAA, glycogen substrate, Amplex Red glucose oxidase fluorescence | Potency, µM (doses to about 76.4 µM), most hits filed as inhibitors | 0.38% of 300,000 active;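 note: the screen sought inhibitors and activators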
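Recombinant human alpha-glucosidase (4 nM final) hydrolysed bovine liver glycogen (30 ug) for 40 min at 37 C in pH 5.0 citrate/phosphate with 0.01% Tween-20. Released glucose detected by glucose oxidase/Amplex Red, Ex 573/Em 610 nm. Compounds up to 77 uM; AC50 from Hill fits.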
aGal spleen mod: qHTS Assay for Inhibitors and Activators of Human alpha-Galactosidase From Spleen Homogenate. Alpha-galactosidase A (Homo sapiens), P06280. human spleen homogenate, 4MU-alpha-Gal fluorescence, 40 min. Potency, µM (series often up to 80 µM), hits mostly inhibitors. 0.008% of 240,000 active. AID 2107, 2009
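qHTS titration in buffer at pH 5.0. Alpha-galactosidase activity in spleen homogenate was measured via 4-methylumbelliferone release from 1 mM fluorogenic substrate after 40 min at 37C and a pH 10 stop. AC50 came from Hill fits of control-normalized data.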
N370S GC: qHTS Assay for Inhibitors and Activators of N370S glucocerebrosidase as a Potential Chaperone Treatment of Gaucher Disease | Lysosomal acid glucosylceramidase (Homo sapiens), P04062 | N370S GC spleen homogenate, 4MU-glucoside fluorescence | Potency, µM (highest dose often 59.4 µM), hits mostly inhibitors | 0.092% of 330,000 active | AID 2101, 2009
aGlu spleen mod: qHTS Assay for Inhibitors and Activators of Human alpha-Glucosidase From Spleen Homogenate. Lysosomal alpha-glucosidase (Homo sapiens), P10253. human spleen homogenate, 4-MU-alpha-glucoside fluorescence. Potency, µM (top dose mostly 79.9 µM), most hits filed as inhibitors. 0.006% of 240,000 active
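AC50 values come from Hill-equation fits of concentration-response data, normalized to no-enzyme and full-activity controls. Enzyme source: 1 ug human spleen homogenate; 1 mM fluorogenic 4-MU glucoside, pH 5.0 citrate buffer, 37 C, 40 min.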
GAA inhib: qHTS Assay for Inhibitors of Human alpha-Glucosidase as a Potential Chaperone Treatment of Pompe Disease; Lysosomal alpha-glucosidase (Homo sapiens), P10253; purified human GAA, 4-MU-alpha-glucoside fluorescence; Potency, µM (doses to about 76.9 µM), actives largely listed as inhibitors; 0.005% of 200,000 active; AID 1466, 2008
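Human alpha-glucosidase, 4 nM, pre-mixed with test compounds before 400 uM 4-methylumbelliferyl substrate; 20 min room temperature at pH 5.0. Fluorescence read after pH 10 stop; AC50 values from Hill-equation fits.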
A number is an active result; [ ] = another dose, or the depositor's remark. Calls come from the whole dose curve; as a rule, active = well fitted curve in the direction sought with a large enough effect; inconclusive = small, poorly fitted or top-dose-only effect, or another doubt; inactive = no such curve, though single readings can be large; an effect the other way counts as inactive or inconclusive.

Results for COc1ccc(Br)cc1CNC(=O)Nc1cccs1 ?
GLA inh pH 4.5: inactive; GAA glycogen: inconclusive; aGal spleen mod: inactive; N370S GC: inactive; aGlu spleen mod: inactive; GAA inhib: inactive

How did COC(=O)Cc1ccc(O)c(N)c1 do in these assays?
GLA inh pH 4.5: inactive; GAA glycogen: 5.62µM; aGal spleen mod: inactive; N370S GC: inactive; aGlu spleen mod: inactive; GAA inhib: inactive

Results for COc1ccc2nc(NNC(=O)COc3ccccc3)sc2c1 ?
GLA inh pH 4.5: inactive; GAA glycogen: 5µM; aGal spleen mod: inactive; N370S GC: inactive; aGlu spleen mod: inactive; GAA inhib: inactive

What do the screens show for `O=c1c(=Nc2ccccc2O)c(=O)c2ccccc12`?
GLA inh pH 4.5: inactive; GAA glycogen: 8.9µM; aGal spleen mod: inactive; N370S GC: inactive; aGlu spleen mod: inactive; GAA inhib: inactive

Results for COc1ccc2[nH]c(C(=O)O)c(NS(=O)(=O)c3ccc(Cl)s3)c2c1 ?
GLA inh pH 4.5: inactive; GAA glycogen: 9.9µM; aGal spleen mod: inactive; N370S GC: inactive; aGlu spleen mod: inactive; GAA inhib: inactive

Results for CCOc1ccc(Nc2oc(-c3ccco3)nc2C#N)cc1 ?
GLA inh pH 4.5: inactive; GAA glycogen: 35µM; aGal spleen mod: inactive; N370S GC: inactive; aGlu spleen mod: inactive; GAA inhib: inactive

Results for CCc1cc2c(cc3c(=O)n(CCCC(=O)NCc4cccc(Cl)c4)ncn32)s1 ?
GAA glycogen: inactive

How did Cc1ccc(Cl)cc1N1CCN(C(=O)c2ccc3c(c2)N(Cc2ccc(F)cc2)CCS3)CC1 do in these assays?
GAA glycogen: inactive

Results for CC(C)NCC(O)Cn1c2c(c3ccccc31)CCc1c-2cnn1-c1ccccc1 (configuration not stated) ?
GLA inh pH 4.5: inactive; GAA glycogen: 31µM; aGal spleen mod: inactive; N370S GC: inactive; aGlu spleen mod: inactive; GAA inhib: inactive

Results for OCCNc1nc(Nc2ccccc2)nc(Nc2ccccc2)n1 ?
GLA inh pH 4.5: inactive; GAA glycogen: inactive; aGal spleen mod: inactive; N370S GC: 11µM; aGlu spleen mod: inactive; GAA inhib: inactive

Results for O=C(NC(=S)NNC(=O)c1cccs1)c1ccco1 ?
GLA inh pH 4.5: inactive; GAA glycogen: 28µM; aGal spleen mod: inactive; N370S GC: inactive; aGlu spleen mod: inactive; GAA inhib: inactive

How did Cc1ccn2c(NC3CCCC3)c(-c3ccccn3)nc2c1 do in these assays?
GLA inh pH 4.5: inactive; GAA glycogen: inconclusive; aGal spleen mod: inactive; N370S GC: inactive; aGlu spleen mod: inactive; GAA inhib: inactive

What do the screens show for `CC(=O)N1CCN(c2ccc(NC(=O)C(c3ccccc3)c3ccccc3)cc2)CC1`?
GAA glycogen: inactive; N370S GC: 12.6µM

How did COc1ccc(NC(=O)CCS(=O)(=O)c2nc(-c3ccc4c(c3)OCO4)cc(C(F)(F)F)n2)c(OC)c1 do in these assays?
GAA glycogen: inactive

How did CC(C)C1Nc2c(O)cc(Cl)c([N+](=O)[O-])c2C2C=CCC21 (configuration not stated) do in these assays?
GLA inh pH 4.5: inactive; GAA glycogen: 14µM; aGal spleen mod: inactive; N370S GC: inactive; aGlu spleen mod: inactive; GAA inhib: inactive

What do the screens show for `Cc1ccc(NNC(=O)c2c(F)cccc2Cl)cc1C`?
GLA inh pH 4.5: inactive; GAA glycogen: 25.1µM; aGal spleen mod: inactive; N370S GC: inactive; aGlu spleen mod: inactive

What do the screens show for `CCNc1ccc(S(=O)(=O)N(C)C)cc1NCC(=O)Nc1ccc(Br)cc1F`?
GLA inh pH 4.5: inactive; GAA glycogen: inconclusive; aGal spleen mod: inactive; N370S GC: inactive; aGlu spleen mod: inactive; GAA inhib: inactive

What do the screens show for `COc1cccc(CNC(=O)Nc2cccs2)c1`?
GLA inh pH 4.5: inactive; GAA glycogen: inconclusive; aGal spleen mod: inactive; N370S GC: inactive; aGlu spleen mod: inactive; GAA inhib: inactive

How did Cc1c(NC(C)C)c(=O)n(-c2ccccc2)n1C do in these assays?
GLA inh pH 4.5: inactive; aGal spleen mod: inactive; N370S GC: inactive; aGlu spleen mod: inactive

Results for COc1ccc(Cn2nnnc2C(C(C)C)N2CCN(c3ccccc3OC)CC2)cc1 (configuration not stated) ?
GLA inh pH 4.5: inactive; GAA glycogen: inactive; aGal spleen mod: inactive; N370S GC: inactive; aGlu spleen mod: inactive; GAA inhib: inactive

Results for CSc1cccc(-n2cc(-c3ccc4c(c3)OCO4)[nH]c2=O)c1 ?
GLA inh pH 4.5: inactive; GAA glycogen: 35.2µM; aGal spleen mod: inactive; N370S GC: inactive; aGlu spleen mod: inactive; GAA inhib: inactive

What do the screens show for `CC1(C)Cc2c(sc3ncn(N)c(=N)c23)CO1`?
GLA inh pH 4.5: inactive; GAA glycogen: inactive; aGal spleen mod: inactive; N370S GC: inactive; aGlu spleen mod: inactive; GAA inhib: inactive

How did COc1ccc(-c2cc3ccccc3[nH]2)cc1 do in these assays?
GLA inh pH 4.5: inactive; GAA glycogen: inactive; aGal spleen mod: inactive; N370S GC: inactive; aGlu spleen mod: inactive

Results for CCOC(=O)c1ccc(NS(=O)(=O)c2cc3c(cc2C)n(C)c(=O)c(=O)n3C)cc1 ?
GAA glycogen: inactive

Results for Nc1cc(Cl)c(N)c(Cl)c1 ?
aGal spleen mod: inactive; N370S GC: inactive; aGlu spleen mod: inactive

How did CC1(C(=O)O)NCCc2cc(O)c(O)cc21 (configuration not stated) do in these assays?
aGal spleen mod: inactive; N370S GC: inactive; aGlu spleen mod: inactive

Results for CCCNC(=S)Nc1ccc(Nc2ccccc2)cc1 ?
GLA inh pH 4.5: inactive; GAA glycogen: 15.7µM; aGal spleen mod: inactive; N370S GC: inactive; aGlu spleen mod: inactive; GAA inhib: inactive

How did Nc1n[nH]c(N)c1N=Nc1ccc2c(c1)OCO2 do in these assays?
GLA inh pH 4.5: inactive; GAA glycogen: 13µM; aGal spleen mod: inactive; N370S GC: inactive; aGlu spleen mod: inactive; GAA inhib: inactive
